Experimental data from PubChem BioAssay AID1347075 (National Center for Advancing Translational Sciences (NCATS), 2019).
Out of some 400,000 compounds screened, about 5,500 (1.4%) were called active. Not shown: some 9% with an inconclusive outcome. What follows is part of a selection rich in actives, with near analogues and random picks from the rest. Where a call stands in place of a potency, no number is given. Unmarked numbers belong to inactive results. Calls come from the whole dose curve; as a rule, active = well fitted cell-killing curve with a large enough effect; inconclusive = small, poorly fitted or top-dose-only effect, or effect the other way; inactive = flat fitted curve, though single readings scatter.

Assay: qHTS assay for MDR1-selective chemotherapeutics: Primary screen using the parental adenocarcinoma cell KB-3-1; note: nearly all actives have a fitted effect of over 60% in size
Settings: KB-3-1 viability, CellTiter-Glo ATP luminescence, 72 h; series mostly up to 46.1 µM
Procedure, shortened: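 KB-3-1 parental drug-naive adenocarcinoma cells in DMEM/10% FBS, incubated 72 h at 37 C with pin-transferred compounds across a concentration series. Viability by CellTiter-Glo luminescence; concentration-response curves fitted after normalization.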
Potency is the fitted concentration of half-maximal effect.

Row | SMILES | Potency | activity change, negative = cytotoxic
1 | COc1ccccc1NC(=O)c1sc2nc(C)c(C(=O)Nc3ccc(Cl)cc3)c(-c3ccc(Br)cc3)c2c1N | inactive | –
2 | COc1ccccc1N1CCN(C(=O)C2CCN(S(=O)(=O)c3c(C)noc3/C=C/c3ccc(C)cc3)CC2)CC1 | inactive | –
3 | COc1ccccc1N1CCN(C(=O)c2cc(=O)c3cc(C)ccc3o2)CC1 | 13 µM (active) | –
4 | COc1ccccc1N1CC(C(=O)Nc2ccc(S(=O)(=O)N3CCOCC3)cc2)CC1=O (stereo not drawn) | inactive | –
5 | CCOCCC(=O)Nc1ccc2c(c1)c(=O)n(C)n2-c1ccc2ccccc2c1 | 3.66 µM (active) | –
6 | Cc1ccccc1-c1nc(CS(=O)(=O)CC(=O)Nc2cc(Cl)cc(Cl)c2)c(C)o1 | inactive | –
7 | Cc1ccccc1NC(=O)Cn1cc(C(=O)c2cccs2)c2ccccc21 | inactive | –
8 | CCCCCn1c(=O)[nH]c2cc(C(=O)NCCN(C)CCCC)ccc2c1=O | inactive | –
9 | CC(C)Oc1ccc(NC(=O)c2cc3ccccc3o2)cc1 | inactive | –
10 | CC(Nc1ccc(-c2nc(-c3ccco3)no2)cc1[N+](=O)[O-])c1ccccc1 (stereo not drawn) | inactive | –
11 | O=C1C=C(c2ccnc3cc(Cl)ccc23)C[C@@H](c2ccc3c(c2)OCO3)C1 | 23.1 µM (active) | –
12 | CCS(=O)(=O)c1ncc(N(Cc2ccc(F)cc2)Cc2ccco2)c(C(=O)Nc2cc(C)ccc2C)n1 | inactive | –
13 | COc1cc(CNCCSc2nnnn2C)ccc1OCc1ccc(Cl)cc1Cl | inactive | –
14 | COc1ccccc1CN1CCN(Cc2cc(OC)c(OC)cc2OC)CC1 | inactive | –
15 | CCOc1ccc(NC(=O)Cn2c(C)ccc(C#N)c2=O)cc1 | inactive | –
16 | COc1ccc(-c2cc(NCc3ccc(F)cc3)n3cnnc3n2)cc1 | inactive | –
17 | C/C=C/c1ccc(OCC(=O)OCC(=O)Nc2c(C)nn(-c3ccccc3)c2C)c(OC)c1 | inactive | –
18 | CSc1n[nH]c(-c2ccco2)n1 | inactive | –
19 | Cc1cccc(N2CCN(C(=O)c3cc4c(=O)oc5ccccc5c4s3)CC2C)c1 (stereo not drawn) | inactive | –
20 | Cc1cc(C)cc(NC(=O)Cn2c(=O)c3ccccc3n3nncc23)c1 | inactive | –
21 | Cn1ccc2cc(S(=O)(=O)N3CCCC(C(=O)NCc4ccccc4F)C3)ccc21 (stereo not drawn) | inactive | –
22 | CCN1/C(=C/c2ccc3ccc(C)cc3[n+]2CC)Sc2ccccc21 | 2.59 µM (active) | –
23 | CCOC(=O)/C(=C\c1ccc([N+](=O)[O-])cc1)C(=O)c1cc(C(C)=O)c(Nc2ccccc2)s1 | 3.26 µM (active) | –
24 | COc1cccc(C(=O)NCCS(=O)(=O)NCC2CCCO2)c1 (stereo not drawn) | inactive | –
25 | CC(=O)c1ccc(NC(=O)COc2ccccc2-c2nc(-c3ccccc3)no2)cc1 | inactive | –

Row | SMILES | Potency | activity change, negative = cytotoxic
26 | O=C(Nc1ccccc1Cl)/C(Cl)=C(\Cl)S(=O)c1ccccc1 (stereo not drawn) | 6.51 µM (active) | –
27 | COc1ccccc1NC(=O)C1=C(C)Nc2nc3ccccc3n2C1c1cccs1 (stereo not drawn) | 3.26 µM (active) | –
28 | CCOc1cc(C2C(C(=O)OC)=C(C)NC3=C2C(=O)c2ccccc23)ccc1O (stereo not drawn) | inactive | –
29 | CCOc1ccc(NC(=O)Cn2cc(C(=O)c3ccc(C)cc3)c(=O)c3cc4c(cc32)OCCO4)cc1 | inactive | –
30 | Cc1cccc(N2CCN(C(=O)c3ccc(Nc4nc5ccccc5n5nnnc45)cc3)CC2)c1C | inactive | –
31 | O=C1CCC[C@@H]2C[C@@]3(C[C@@H]4CCN1[C@H]24)Nc1ccccc1NC3=NCc1ccccc1 | inactive | –
32 | S=c1[nH]c(=S)c2n[nH]nc2[nH]1 | inactive | –
33 | Cc1cccc(C(=O)N2CCc3cc(CNC(=O)Cc4ccc(F)cc4)ccc32)c1 | inactive | –
34 | CCOc1ccccc1NC(=O)Cn1nnc(C(=O)NCc2cccs2)c1N | 0.259 µM (active) | –
35 | COc1ccccc1CNC(=O)CCn1c(=O)c2ccccc2n(CC(=O)Nc2ccc(Br)cc2F)c1=O | inactive | –
36 | CCCc1ccc(OCCNC(=O)c2ccccc2Br)cc1 | inactive | –
37 | COc1ccc(-c2cc(C(=O)Nc3sc4c(c3C(N)=O)CCCC4)no2)cc1 | inactive | –
38 | CCOc1ccccc1NC(=O)Cn1nnc(C(=O)Nc2ccc(C)c(C)c2)c1N | inactive | –
39 | Cc1cccc(N2CCN(C(=O)c3ccc4c(c3)CCN4S(=O)(=O)c3ccccc3)CC2)c1C | 23.1 µM (active) | –
40 | COc1ccc(CNC(=O)c2cc3c(=O)[nH]c4ccc(C)cc4c3s2)c(OC)c1 | inactive | –
41 | CCOc1cc(-c2nnc(SCC(=O)NC3CCCC3)nc2-c2ccc(OC)c(OCC)c2)ccc1OC | inactive | –
42 | COc1ccccc1NS(=O)(=O)c1ccc(C(=O)N2CCN(c3ccccc3O)CC2)cc1 | inactive | –
43 | CC(=O)c1ccc(NC(=O)C2CCN(S(=O)(=O)c3c(C)noc3/C=C/c3ccc(C)cc3)CC2)cc1 | inactive | –
44 | O=C(NC1CCCCC1)c1ccc(Cn2c(SCc3ccccc3)nc3cccnc32)cc1 | inactive | –
45 | Cc1ccc2nc(NC(=O)c3nc(SCc4ccccc4F)ncc3Cl)sc2c1 | inactive | –
46 | CC1(C)CC(N2CCN(C(c3ccccc3)c3ccccc3)CC2)=CC(=[N+]2CCCCC2)C1 | 0.517 µM (active) | –
47 | CCc1ccccc1NC(=O)Cc1ccc(NC(=O)N2CCCCc3ccccc32)cc1 | inactive | –
48 | Cc1ccc(-c2cc(C(=O)N/N=C/C=C/c3ccccc3)n[nH]2)o1 | inactive | –
49 | Cc1ccccc1-c1cc(C(=O)NCC2CC2)n(CC2CC(c3cccnc3)=NO2)n1 (stereo not drawn) | inactive | –
50 | COc1ccc(OC)c(S(=O)(=O)Nc2cccc(-c3ccc4nncn4n3)c2)c1 | inactive | –

Row | SMILES | Potency | activity change, negative = cytotoxic
51 | CN(C)S(=O)(=O)N1CCC(Oc2cccc(C(=O)NCCCC3CCCC3)c2)CC1 | 14.6 µM (active) | –
52 | COc1cccc(-c2cnc3c(NC(C)=O)cc(-c4cccc(NC(C)=O)c4)cn23)c1 | inactive | –
53 | CC1CCCCC1NC(=O)/C(C#N)=C/C=C/c1ccccc1[N+](=O)[O-] (stereo not drawn) | 5.8 µM (active) | –
54 | COc1cc(Cl)c(NC(=O)CC(C)S(=O)(=O)c2cc3c(cc2C)NC(=O)CO3)c(OC)c1 (stereo not drawn) | inactive | –
55 | CCc1cccc(NC(=O)CN(C)S(=O)(=O)c2ccc3[nH]c4c(c3c2)CCCC4)c1 | inactive | –
56 | COc1ccc(C(O)c2nc(-c3ccc4c(c3)OCO4)cs2)cc1 (stereo not drawn) | inactive | –
57 | CC(=O)N1CCCc2cc(S(=O)(=O)N3CCC(C(=O)NCc4ccc(C)cc4)CC3)ccc21 | inactive | –
58 | CN(NC(=O)c1ccccc1)c1nc2ccccc2nc1C(F)(F)F | 2.91 µM (active) | –
59 | COc1cc(OC)c(N2CC(C(=O)Nc3cc(Cl)ccc3N3CCOCC3)CC2=O)cc1Cl (stereo not drawn) | 5.8 µM (active) | –
60 | COc1ccc(-c2nn3c(=O)cc(CN4CCN(C(=O)c5ccc(OC)c(OC)c5)CC4)nc3s2)cc1 | inactive | –
61 | CCCCCCCCn1c2c(c(=N)c3c1CCC3)CCCC2 | 0.411 µM (active) | –
62 | CC(=O)c1sc(N2C(=O)c3oc4ccccc4c(=O)c3C2c2ccc(C)cc2)nc1C (stereo not drawn) | inactive | –
63 | CCOc1ccccc1NC(=S)N1CCN(c2cccc(C)c2C)CC1 | inactive | –
64 | CCOc1ccc(CCNC(=O)c2ccc3c(c2)sc2nc(-c4ccc(F)cc4)cn23)cc1OCC | inactive | –
65 | COc1ccc(Nc2cc(C)nc(-n3nc(C)cc3C)n2)cc1 | 0.731 µM (active) | –
66 | O=C(NCc1ccc(F)cc1)c1ccc2nc(N3CCCCC3)sc2c1 | inactive | –
67 | COc1cc2c(cc1OC)CN(C(=O)c1cc(S(=O)(=O)N3CCCCC3)ccc1Cl)CC2 | inactive | –
68 | CC1(C)N=C(N)NC(Nc2ccc(Cl)cc2)=N1 | inactive | –
69 | CCOc1ccc(CNC(=O)c2ccc3nc(CC)c(CC)nc3c2)cc1OC | inactive | –
70 | C/C(CC(=O)NCc1ccc(Cl)cc1)=N\NC(=O)COc1ccc(C)cc1Br | 5.17 µM (active) | –
71 | COc1ccc(-c2cc(NC=O)c3ncc(-c4cccc(C(=O)N(C)C)c4)n3c2)c(OC)c1 | inactive | –
72 | COc1ccccc1NC(=O)c1cc(C2CC2)nc2c1c(C)nn2-c1ccc(C)cc1 | inactive | –
73 | O=C(NC1CCCCC1)c1ccc2c(c1)N(Cc1ccc(Cl)cc1)C(=O)c1ccccc1S2=O (stereo not drawn) | inactive | –
74 | Cc1[nH]c2ccc(C(=O)N3CCN(C)CC3)cc2c1C | inactive | –
75 | Cc1ccc2oc(C(=O)Nc3ccc(S(=O)(=O)N4CCCCCC4)cc3)cc(=O)c2c1 | inactive | –

Row | SMILES | Potency | activity change, negative = cytotoxic
76 | NC(=O)Nc1ccc(C(=O)OCC(=O)NC2CCCc3ccccc32)cc1 (stereo not drawn) | inactive | –
77 | CCOC(=O)c1ccc(-c2ccc(/C=C(\C#N)C(=O)Nc3ccc(C)cc3)o2)cc1 | inactive | –
78 | Cc1ccc(S(=O)(=O)N(CC(=O)Nc2cccc([N+](=O)[O-])c2)Cc2ccc(Cl)cc2)cc1 | inactive | –
79 | Cn1c(=O)c2c(ncn2CCc2ccccc2)n(C)c1=O | inactive | –
80 | COCCn1c(SCC(=O)c2cc(C)ccc2C)nc2cc(C(=O)NC3CCCC3)ccc2c1=O | inactive | –
81 | CCOc1ccccc1NC(=O)c1ccc2c(c1)CCN2S(=O)(=O)c1ccc(C)cc1 | inactive | –
82 | COC(=O)C1(C)NC(c2ccc(C)cc2)C2C(=O)N(c3ccc(F)cc3)C(=O)C21 (stereo not drawn) | inactive | –
83 | COc1ccc(-c2csc(-c3c(N)c(C(=O)c4ccc(OC)c(OC)c4)n4ccccc34)n2)cc1 | inactive | –
84 | CCOC(=O)c1c(-c2ccc(OC)cc2)oc2ccc(OCc3ccc(C(=O)OC)cc3)cc12 | inactive | –
85 | Cc1cc(C)n2ncc(C(=O)Nc3cccc(C#N)c3)c2n1 | – | 0% [at 9.22 µM]
86 | COc1cccc(OC)c1C(=O)N1CCN(Cc2ccccc2F)CC1 | inactive | –
87 | CCN1CCN(C(c2cccnc2)c2cc(Cl)c3cccnc3c2O)CC1 (stereo not drawn) | 7.31 µM (active) | –
88 | CCOc1ccc(-c2n[nH]c3c2C(c2ccccc2OC)N(c2ccc(Br)cc2)C3=O)cc1 (stereo not drawn) | inactive | –
89 | Cc1ccc2nc(COc3cccc(NC(=O)c4ccccc4Cl)c3)cc(=O)n2c1 | inactive | –
90 | CN(Cc1ccccc1)S(=O)(=O)c1ccc(F)c(C(=O)Nc2cccc(Cl)c2Cl)c1 | inactive | –
91 | Brc1cccc[n+]1Cc1cccc(C[n+]2ccccc2Br)c1 | inactive | –
92 | CCOC(=O)c1cc2occc2n1CC(=O)N1CCN(C(=O)c2ccco2)CC1 | inactive | –
93 | CC(=N\NC(=O)c1cc(Br)ccc1O)/C(=N/O)C(=O)Nc1ccccc1 | inactive | –
94 | Cn1nc(-c2ccccc2)c(-c2nc(-c3ccc(Cl)cc3)no2)c1Cl | inactive | –
95 | Cc1ccc(C)c(N2CCN(S(=O)(=O)c3ccc4c(c3)C(C(C)C)C(=O)N4)CC2)c1 (stereo not drawn) | inactive | –
96 | CNc1ccc(-c2nc(-c3ccccc3C)no2)cc1[N+](=O)[O-] | inactive | –
97 | Cc1cc(C)c2oc(C(=O)Nc3ccc(S(=O)(=O)N(C)c4ccccc4)cc3)cc(=O)c2c1 | inactive | –
98 | O=C(Cn1nc(CNc2ccc(Cl)cc2)[n+]2c1CCCCC2)c1ccc(Cl)cc1 | 16.4 µM (active) | –
